Reference: PubChem BioAssay AID504558 (Broad Institute, 2011)
The campaign covered roughly 350,000 compounds. About 2,400 (0.69%) were called active. Cut-off read from the data, not from the text of the source: active = inhibition above about 41%; inconclusive = no clear call, values can overlap the other calls; inactive = below that. For the sample, actives were picked, then their nearest neighbours and some compounds at random.

assay: EBV LMP1-driven NF-kappaB luciferase reporter inhibitors, primary screen, cell-based, luminescence, single point (AID 504558); settings: LMP1-induced NF-kappaB luciferase reporter cells, at 12.5 µM, active compounds read high;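 note: 0% = neutral control wells and 100% = reference inhibitor control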

SMILES | inhibition
Cc1cccc(C)c1NC(=O)CNC(=O)c1ccc(N2CCOCC2)c([N+](=O)[O-])c1 | -0.676% (inactive)
CCNC(=S)N1CCN(c2ncccn2)CC1 | -18.8% (inactive)
O=C(COC(=O)/C=C/c1ccc(Cl)cc1)NC1CCS(=O)(=O)C1 (stereo not drawn) | -1.97% (inactive)
CCN(CC)C(=O)N(CC)Cc1ccccc1 | 2.28% (inactive)
COc1ccc(-c2cc(C(=O)N3CCN(Cc4ccc5c(c4)OCO5)CC3)on2)cc1OC | 60.2% (active)
C#CCN(C[C@@H]1[C@@H](OC(=O)NC2CC2)[C@@H](OC(=O)NC2CC2)Cn2c(=O)ccc(=O)n21)S(=O)(=O)c1ccc(C)cc1 | 4.07% (inactive)
O=C1/C(=C\c2ccc([N+](=O)[O-])cc2)CS(=O)(=O)C/C1=C/c1ccc([N+](=O)[O-])cc1 | 92.5% (active)
O=C(COc1ccc(S(=O)(=O)Nc2cccc(C(F)(F)F)c2)cc1)N1CCOCC1 | 5.55% (inactive)
Cc1ccc(-c2cc(C(=O)NCc3cn(C)nc3C)c3cc(Br)ccc3n2)cc1 | -3.18% (inactive)
CC1CCN(c2ccc3c(c2)S(=O)(=O)c2cc(C(=O)O)ccc2C3=O)CC1 | -11.1% (inactive)
COc1ccc(/C=C2\SC(=S)N(CCC(=O)N3CCOCC3)C2=O)cc1OC | 9.24% (inactive)
COc1ccc(C(=O)NC2CCCc3c2cnn3-c2cccc(C)c2C)c(OC)n1 (stereo not drawn) | 47.8% (active)
N#CCCC(C#N)(c1cccnc1)N1CCOCC1 (stereo not drawn) | 2.43% (inactive)
COc1cccc(-c2nnc(NC(=O)c3ccc(S(=O)(=O)N(CC(C)C)CC(C)C)cc3)o2)c1 | 44.9% (active)
O=C(Cc1ccc([N+](=O)[O-])cc1)NCCS(=O)(=O)N1CCN(c2ccccc2)CC1 | -3.09% (inactive)
Cc1nc(SCc2ccc(F)cc2)c([N+](=O)[O-])[nH]1 | 2.2% (inactive)
COc1ccc(S(=O)(=O)N2CCC(C(=O)NCCC(=O)Nc3ccccc3OC)CC2)cc1 | 1.21% (inactive)
COc1ccc(C2=NOC(COC(=O)c3ccc4ccccc4n3)C2)cc1 (stereo not drawn) | 3.2% (inactive)
O=C(NN=Cc1ccccc1O)NN=Cc1ccccc1O | 33.4% (inactive)
CNC(=O)C[C@H]1C(=O)N(c2ccc(OC)cc2)C[C@@H]1Cc1ccccc1 | -2.06% (inactive)
O=C(NCC(F)(F)F)c1ccc(S(=O)(=O)NCCc2ccc3c(c2)OCCO3)cc1 | 0.519% (inactive)
Cc1cccc(NC(=O)/C=C/c2ccc3c(c2)OCO3)n1 | -23.8% (inactive)
COc1cc(C=NNC(=O)c2cccnc2)ccc1OC(=O)c1ccccc1F | 5.47% (inactive)
